An excerpt weighted towards active compounds, which were near 11% of everything screened.
PNC inhibitor: inhibitors of perinucleolar compartment assembly. PC3M PTB-GFP, PNC prevalence imaging, 16 h; hits give low values. activity change (PNC), negative = inhibition, % at 10 µM. 140,000 compounds, 3.1% hits. AID 2417;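 active means readout at or below -70, meaning at least 70% loss of cells showing the perinucleolar compartment, a nuclear body marking cancer cells; inconclusive means readout between -30 and a set limit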;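 further: plate controls were DMSO wells for no effect and camptothecin positive control wells for full effect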
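Compounds are pinned in duplicate onto adhered PC3M cells stably expressing GFP-tagged PTB and incubated 16 h at 37 C. Cells are then fixed, nuclei stained with Hoechst, and PNC-positive cells counted.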
HPGD inh: inhibitors of human 15-hydroxyprostaglandin dehydrogenase (HPGD). P15428. purified HPGD, NADH fluorescence kinetic, PGE2 substrate. Potency, µM, inactives show at the highest dose activity change, negative = inhibition, most hits filed as inhibitors. 150,000 compounds, 4.3% hits. AID 894; further: potency means the concentration at half of the fitted maximal effect
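20 nM HPGD preincubated 15 min at room temperature with compound in 50 mM Tris-HCl pH 8, 0.01% Tween 20. Started with 1 mM NAD+ and 30 uM prostaglandin E2; NADH fluorescence (360/450 nm) read 5 times over 30-s intervals, last minus first.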
KDM4E inh: inhibitors of human JMJD2E histone demethylase. JMJD2E catalytic domain, FDH-coupled NADH fluorescence (FDH is formaldehyde dehydrogenase). Potency, µM (top dose mostly 57.1 µM), without a hit: at the top dose activity change, negative = inhibition, hits mostly inhibitors. 230,000 compounds, 1.6% hits. B2RXH2;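 further: potency means the concentration at half of the fitted maximal effect; 0% = wells with enzyme and -100% = buffer wells without enzyme; nearly all actives have a fitted effect of over 50% in size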
Target sequence (B2RXH2 1-337 limits assumed): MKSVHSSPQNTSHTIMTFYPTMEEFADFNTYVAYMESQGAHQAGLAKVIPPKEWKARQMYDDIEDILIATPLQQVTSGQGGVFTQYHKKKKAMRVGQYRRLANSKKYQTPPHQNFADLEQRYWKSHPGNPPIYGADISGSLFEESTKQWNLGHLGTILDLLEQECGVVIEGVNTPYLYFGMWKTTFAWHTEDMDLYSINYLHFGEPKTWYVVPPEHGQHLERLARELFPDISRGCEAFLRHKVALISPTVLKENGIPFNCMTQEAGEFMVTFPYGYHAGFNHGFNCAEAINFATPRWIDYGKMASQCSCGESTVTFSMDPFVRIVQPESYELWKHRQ
ALDH1A1 block: blocks purified human ALDH1A1 activity; P00352; Purified ALDH1A1, NADH fluorescence, propionaldehyde substrate; Potency, µM (titrated, usually from 75.3 µM), inactives show at the top dose activity, negative = inhibition, hits mostly inhibitors; 220,000 compounds, 7.3% hits; AID 1030;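 further: potency means the concentration at half of the fitted maximal effect; plate controls were no enzyme wells and a reference inhibitor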
Numbers without * were called inactive; ? = inconclusive; nt = not tested or not shown; ! = not confirmed by another sample; [ ] = remark or other dose. Unless noted, the call rests on the fitted dose curve; in most records, active means well fitted inhibition curve with a large enough effect (not every such curve was filed as active); inconclusive means small, poorly fitted or top-dose-only effect, or another doubt; inactive means no such curve, though single readings can be large or run the other way. Unless noted, on the % scale 0 is the no-effect control and ±100 the full control effect.

SMILES	PNC inhibitor	HPGD inh	KDM4E inh	ALDH1A1 block
CCCCC[C@H](O)/C=C/[C@H]1C=CC(=O)[C@@H]1C/C=C\CCCC(=O)O	-96.1*	22.4µM*!	-12.7%	39.8µM*!
CC(C)(N)C(=O)N[C@@H]1C(=O)N2[C@@H]1SC(C)(C)[C@H]2C(=O)O	nt	-8.9%	nt	-2.3%[13.5 µM]
O=C(NC(NNc1ccc([N+](=O)[O-])cc1)(C(F)(F)F)C(F)(F)F)c1ccc(F)cc1	-20.1	31.6µM*	-0.4%	?
CCc1c(C(=O)NC2CCCC2)csc1C	-99.4*	14.1µM*	-0.9%	-2.0%
COC(=O)c1ccc(SCC(=O)NC2CCCC2)c([N+](=O)[O-])c1	52.4	35.5µM*	-0.9%	1.4%
COc1ccc(N2CCN(CC(=O)Nc3cc(C)on3)CC2)cc1	15.0	nt	25.1µM*	?
O=C(NCC1CCCO1)c1csc2c1CCCCC2 (stereo unspecified)	17.7	25.1µM*	6.3%	-12.4%
CC(=O)N1CCc2cc(S(=O)(=O)NCCC(=O)N3CCN(c4ccccn4)CC3)ccc21	12.0	-9.3%	-6.1%	2.2%
CCOc1ccc(N2C(=O)CN(O)C=C3N=c4ccccc4=C32)cc1	nt	nt	3.4%	10µM*
CCCc1nc2ccccc2c(C(=O)OC(C)C(=O)NCc2ccc3c(c2)OCO3)c1CC (stereo unspecified)	?	-20.7%	0.2%	4.47µM*
COC(=O)c1cccc(-n2c(C)cc(C=O)c2C)c1	5.4	-13.0%	-2.7%	7.94µM*
Cc1ccc(SCc2ccc(C(=O)N3CCCCC3)cc2)cc1	nt	nt	-7.0%	3.98µM*
Cc1ccc(-n2c(N)c(C(N)=O)sc2=S)c(C)c1	-14.4	nt	4.6%	7.5%
CCOC(=O)CCCc1c[nH]c2ccccc12	79.7	-9.5%	-7.1%	-7.8%
CC1=CC(=O)C2=C(C)CCC3C(C)C(=O)OC3C12 (stereo unspecified)	nt	-0.8%	0.8%	?
COc1ccc(-c2nsc(SCC(=O)Nc3cc(C)on3)n2)cc1	?	25.1µM*	3.1%	28.2µM*
Cc1c(Cl)cccc1NC(=S)NCCC(c1ccccc1)c1ccccc1	?	-18.7%	-3.5%	?
Cc1ccc(NC(=S)NNC(=O)C2CC2c2ccc(C)cc2)cc1 (stereo unspecified)	-100.0*	-18.4%	21.3%	?
Cc1ccc(C(=O)Nc2ccc3c(c2)CCC3)o1	24.5	22.4µM*	8.5%	17.8µM*
CC(O)CNCCOc1ccccc1OCc1ccccc1 (stereo unspecified)	nt	nt	?	-8.9%
CCOC(=O)n1c(=O)oc2cc(S(=O)(=O)N3CCCCC3)ccc21	-100.0*	-21.2%	6.4%	1.2%
Cc1cccc(OCCN2C(=O)C(=O)c3cc(C)ccc32)c1	nt	nt	-9.8%	0.631µM*
C/C(=N\NC(=S)NC1CCCCC1)c1cccc(C(F)(F)F)c1	nt	nt	0.8%	nt
COc1cc(/C=N/n2c(-c3ccccc3)n[nH]c2=S)ccc1O	nt	nt	25.1µM*	25.1µM*
CCOC(=O)CCc1c(C)nc(SCC(=O)O)c(C#N)c1C	-14.3	-22.4%	-14.8%	25.1µM*
SMILES	PNC inhibitor	HPGD inh	KDM4E inh	ALDH1A1 block
CC1=C(C(=O)Nc2ccccc2)C(c2cccc([N+](=O)[O-])c2)Nc2nc3ccccc3n21 (stereo unspecified)	?	-2.3%	7.6%	34.3%
O=C(Cc1cc(=O)[nH][nH]1)N/N=C/c1cccc(Cl)c1Cl	71.0	nt	3.98µM*!	13.6%
O=C(CN1CCN(S(=O)(=O)c2ccc(Br)cc2)CC1)Nc1ccc(F)cc1F	?	-0.7%	7.5%	-1.8%
CCOC(=O)c1cnc2c(-c3ccccc3OC)c(C)nn2c1C	nt	nt	-4.8%	-0.1%
C=CCOC(=O)C(C(C)=O)C(NC(=O)OC)c1cccs1 (stereo unspecified)	nt	nt	nt	8.0%[13.5 µM]
CCN(CC)S(=O)(=O)c1ccc(C)c(NC(=S)Nc2cccc(S(=O)(=O)N3CCCCCC3)c2)c1	?	-19.2%	7.0%	?
Cc1ccc(S(=O)(=O)/N=C(\CCl)N2CCOCC2)cc1	24.2	-16.8%	10.4%	28.2µM*
C[N+](C)([O-])Cc1cc(-c2ccccc2)ccc1O	nt	-10.9%	nt	-9.0%[13.5 µM]
Cc1nc2ccccc2c(=O)n1NC(=O)C1CC1	nt	nt	3.1%	-6.7%
Cc1ccc(C)n1-c1sc2c(c1C(=O)O)CCCC2	23.7	-21.3%	-29.9%	28.2µM*
On1onc2c3cc(-c4ccccc4)nc3ccc21	-9.1	-12.8%	3.4%	17.8µM*
O=C(c1ccccc1F)N(Cc1nc2ccccc2c(=O)[nH]1)C1CCCC1	nt	nt	2.4%	6.9%

Screens from PubChem.
